For eight sequences, binding signal results are on record in article PMC7862700, “An all-to-all approach to the identification of sequence-specific readers for epigenetic DNA modifications on cytosine”.

Assay in all cases: DAPPL (digital affinity profiling via proximity ligation, sequencing); 10 mM Tris-HCl pH 7.5, 50 mM NaCl, 1 mM DTT, 4% glycerol, room temperature, 30 min; GST-TFs on glutathione beads, 16-mer random dsDNA library, 0.1% formaldehyde crosslink after washing; high values mean tight binding
What all share (conditions): protein: recombinant; tags: N-terminal GST; dsDNA, one strand shown

One test deals with T1, FLI1 (Homo sapiens, UniProt Q01543 1-452).
T1 sequence: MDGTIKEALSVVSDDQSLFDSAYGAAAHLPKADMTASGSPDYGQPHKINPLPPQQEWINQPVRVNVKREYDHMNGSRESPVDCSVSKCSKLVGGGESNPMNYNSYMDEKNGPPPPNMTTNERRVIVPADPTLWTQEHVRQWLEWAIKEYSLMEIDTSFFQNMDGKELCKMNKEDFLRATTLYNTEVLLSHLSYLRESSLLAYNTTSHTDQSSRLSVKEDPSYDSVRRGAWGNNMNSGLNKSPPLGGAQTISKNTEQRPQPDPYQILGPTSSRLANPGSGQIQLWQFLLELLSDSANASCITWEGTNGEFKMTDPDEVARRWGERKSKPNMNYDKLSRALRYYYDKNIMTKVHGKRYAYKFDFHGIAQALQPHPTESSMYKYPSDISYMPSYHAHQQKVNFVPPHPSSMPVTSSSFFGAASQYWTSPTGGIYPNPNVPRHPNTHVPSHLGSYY
The procedure, abridged:
(§1)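 In yeast, human transcription factors were expressed with a GST fusion, then pulled down on glutathione beads and given DNA barcodes. Pooled with a tag-only sample, they were exposed to 200 nmole of a 16-mer random double-stranded DNA library (Tris/NaCl/DTT/glycerol buffer, room temperature, 30 min), washed, crosslinked with 0.1% formaldehyde, proximity-ligated using BsaI/T4 ligase for 1 h at 37 °C, PCR-amplified and read on an Illumina NextSeq500. Each hexamer's frequency of reads for a factor, divided by the matching frequency for the tag-only sample, gives the binding signal.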

In the next test the target is T2, ELK1 (Homo sapiens, UniProt P19419 1-428).
T2 sequence: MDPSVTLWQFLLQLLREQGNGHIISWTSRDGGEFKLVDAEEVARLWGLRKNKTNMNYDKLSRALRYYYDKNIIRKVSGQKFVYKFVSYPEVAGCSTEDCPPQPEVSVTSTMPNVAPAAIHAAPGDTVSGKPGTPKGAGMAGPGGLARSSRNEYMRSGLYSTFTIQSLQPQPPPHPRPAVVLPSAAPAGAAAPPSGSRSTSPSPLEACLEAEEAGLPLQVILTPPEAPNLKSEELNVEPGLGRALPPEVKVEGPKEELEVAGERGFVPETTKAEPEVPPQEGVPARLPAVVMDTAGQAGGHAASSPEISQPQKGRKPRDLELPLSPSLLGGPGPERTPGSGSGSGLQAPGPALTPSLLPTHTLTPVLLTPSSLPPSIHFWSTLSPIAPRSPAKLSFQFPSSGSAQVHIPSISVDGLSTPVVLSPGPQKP
A digest of the protocol: as §1

The target of the next test is T3, GABPA (Homo sapiens, UniProt Q06546 1-454).
T3 sequence: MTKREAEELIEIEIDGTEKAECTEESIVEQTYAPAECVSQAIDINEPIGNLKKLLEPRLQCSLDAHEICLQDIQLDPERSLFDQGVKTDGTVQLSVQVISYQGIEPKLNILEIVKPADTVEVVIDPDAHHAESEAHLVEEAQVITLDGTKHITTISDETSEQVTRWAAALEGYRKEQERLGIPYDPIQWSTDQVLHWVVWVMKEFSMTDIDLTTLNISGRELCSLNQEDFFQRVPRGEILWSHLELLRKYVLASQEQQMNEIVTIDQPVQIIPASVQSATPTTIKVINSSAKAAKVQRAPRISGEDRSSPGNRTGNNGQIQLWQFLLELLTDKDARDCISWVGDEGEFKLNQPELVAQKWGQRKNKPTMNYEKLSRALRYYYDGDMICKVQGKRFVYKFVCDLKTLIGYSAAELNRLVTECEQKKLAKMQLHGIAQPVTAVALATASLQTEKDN
The procedure, abridged: as §1

A further test addresses T4, ERG (Homo sapiens, UniProt P11308 1-479).
T4 sequence: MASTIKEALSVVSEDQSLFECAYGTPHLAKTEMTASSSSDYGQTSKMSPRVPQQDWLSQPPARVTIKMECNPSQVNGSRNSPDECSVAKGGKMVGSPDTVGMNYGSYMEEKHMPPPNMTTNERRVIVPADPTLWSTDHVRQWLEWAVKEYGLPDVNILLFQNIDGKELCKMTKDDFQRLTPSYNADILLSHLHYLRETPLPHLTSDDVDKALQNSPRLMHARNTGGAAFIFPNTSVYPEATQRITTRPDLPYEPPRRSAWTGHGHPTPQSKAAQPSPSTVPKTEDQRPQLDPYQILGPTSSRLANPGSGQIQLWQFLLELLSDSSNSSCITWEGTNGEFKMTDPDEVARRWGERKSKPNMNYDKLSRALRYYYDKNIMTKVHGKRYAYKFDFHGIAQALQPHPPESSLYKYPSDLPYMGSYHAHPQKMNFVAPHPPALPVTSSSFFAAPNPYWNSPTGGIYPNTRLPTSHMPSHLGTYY
The procedure, abridged:
as §1

The target in the next test is ELF1 (Homo sapiens, UniProt P32519 1-619). A digest of the protocol: as §1
The target of the next test is T5, EHF (Homo sapiens, UniProt Q9NZC4 1-300).
T5 sequence: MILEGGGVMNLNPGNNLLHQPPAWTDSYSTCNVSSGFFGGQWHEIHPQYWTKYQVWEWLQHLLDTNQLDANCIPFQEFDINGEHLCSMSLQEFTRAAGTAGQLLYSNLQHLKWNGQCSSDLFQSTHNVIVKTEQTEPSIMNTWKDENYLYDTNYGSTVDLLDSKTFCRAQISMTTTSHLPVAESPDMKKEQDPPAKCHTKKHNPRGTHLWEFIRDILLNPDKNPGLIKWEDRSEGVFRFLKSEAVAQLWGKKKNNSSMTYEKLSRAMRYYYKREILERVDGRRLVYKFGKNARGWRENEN
A digest of the protocol: as §1

For another test, the target named is SPI1 (Homo sapiens, UniProt P17947 1-270). The procedure, abridged:
as §1

A further test concerns the target SPIB (Homo sapiens, UniProt Q01892 1-262). The procedure, abridged:
as §1

The target of the next test is T6, ELK3 (Homo sapiens, UniProt P41970 1-407).
T6 sequence: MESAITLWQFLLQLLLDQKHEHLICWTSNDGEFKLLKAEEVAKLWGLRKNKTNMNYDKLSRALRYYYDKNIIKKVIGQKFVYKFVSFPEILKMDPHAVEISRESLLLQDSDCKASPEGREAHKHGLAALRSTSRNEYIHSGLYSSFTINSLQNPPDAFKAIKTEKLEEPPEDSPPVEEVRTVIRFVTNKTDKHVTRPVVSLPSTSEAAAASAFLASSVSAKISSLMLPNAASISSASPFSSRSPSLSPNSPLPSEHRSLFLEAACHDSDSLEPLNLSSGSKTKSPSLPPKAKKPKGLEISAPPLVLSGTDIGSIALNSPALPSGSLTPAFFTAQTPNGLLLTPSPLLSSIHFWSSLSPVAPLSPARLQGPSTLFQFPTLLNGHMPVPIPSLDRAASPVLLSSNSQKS
The procedure, abridged:
as §1

Chain of SPIB (Q01892 whole entry): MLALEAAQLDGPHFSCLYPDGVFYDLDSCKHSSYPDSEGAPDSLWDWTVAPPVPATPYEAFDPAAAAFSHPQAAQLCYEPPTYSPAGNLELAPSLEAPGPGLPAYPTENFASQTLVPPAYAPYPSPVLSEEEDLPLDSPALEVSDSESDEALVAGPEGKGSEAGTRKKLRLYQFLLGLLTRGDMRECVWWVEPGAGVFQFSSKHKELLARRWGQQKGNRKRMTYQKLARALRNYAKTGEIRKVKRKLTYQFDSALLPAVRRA
Chain of ELF1 (P32519 whole entry): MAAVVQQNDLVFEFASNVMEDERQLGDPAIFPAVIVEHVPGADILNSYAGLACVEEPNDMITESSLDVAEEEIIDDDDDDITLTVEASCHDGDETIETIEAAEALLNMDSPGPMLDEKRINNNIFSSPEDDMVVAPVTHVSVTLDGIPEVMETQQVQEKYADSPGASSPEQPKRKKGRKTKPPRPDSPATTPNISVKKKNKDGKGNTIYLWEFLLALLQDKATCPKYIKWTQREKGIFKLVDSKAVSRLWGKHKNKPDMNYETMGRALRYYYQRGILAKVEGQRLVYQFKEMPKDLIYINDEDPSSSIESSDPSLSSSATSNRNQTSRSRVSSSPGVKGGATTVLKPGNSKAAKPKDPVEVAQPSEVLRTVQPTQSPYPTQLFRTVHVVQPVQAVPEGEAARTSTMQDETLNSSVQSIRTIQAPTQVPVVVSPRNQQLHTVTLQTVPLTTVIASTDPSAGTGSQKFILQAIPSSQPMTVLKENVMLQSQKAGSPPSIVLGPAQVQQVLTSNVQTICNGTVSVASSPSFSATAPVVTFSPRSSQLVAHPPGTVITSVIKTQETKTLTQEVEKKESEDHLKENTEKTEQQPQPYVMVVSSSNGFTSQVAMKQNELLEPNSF

With CTAAGA, the binding signal with FLI1 was 1.21 fold enrichment (6-mer frequency, TF over GST control); with ELK1 it was 1.22 fold enrichment (6-mer frequency, TF over GST control); in the test with GABPA, 1.16 fold enrichment (6-mer frequency, TF over GST control); with ERG, 1.17 fold enrichment (6-mer frequency, TF over GST control); with ELF1, 1.18 fold enrichment (6-mer frequency, TF over GST control); in the test with EHF it was 1.26 fold enrichment (6-mer frequency, TF over GST control). Further, the binding signal with SPI1 was 1.15 fold enrichment (6-mer frequency, TF over GST control); with SPIB, 1.24 fold enrichment (6-mer frequency, TF over GST control); with ELK3, 1.18 fold enrichment (6-mer frequency, TF over GST control).
Consider ATGACA, for which the binding signal in the test with FLI1 was 1.34 fold enrichment (6-mer frequency, TF over GST control); with ELK1, 1.32 fold enrichment (6-mer frequency, TF over GST control); in the test with GABPA it was 1.45 fold enrichment (6-mer frequency, TF over GST control); with ERG, 1.32 fold enrichment (6-mer frequency, TF over GST control); with ELF1, 1.39 fold enrichment (6-mer frequency, TF over GST control); with EHF it was 1.32 fold enrichment (6-mer frequency, TF over GST control). Besides, the binding signal was 1.29 fold enrichment (6-mer frequency, TF over GST control) in the test with SPI1; 1.32 fold enrichment (6-mer frequency, TF over GST control) with SPIB; 1.3 fold enrichment (6-mer frequency, TF over GST control) with ELK3.
Regarding TTCTAC, the binding signal is 1.39 fold enrichment (6-mer frequency, TF over GST control) in the test with FLI1; 1.43 fold enrichment (6-mer frequency, TF over GST control) with ELK1; 1.59 fold enrichment (6-mer frequency, TF over GST control) with GABPA; 1.53 fold enrichment (6-mer frequency, TF over GST control) in the test with ERG; 1.55 fold enrichment (6-mer frequency, TF over GST control) in the test with ELF1; 1.49 fold enrichment (6-mer frequency, TF over GST control) in the test with EHF. The binding signal was 1.46 fold enrichment (6-mer frequency, TF over GST control) in the test with SPI1; 1.6 fold enrichment (6-mer frequency, TF over GST control) with SPIB; 1.44 fold enrichment (6-mer frequency, TF over GST control) in the test with ELK3.
Consider AATTAC, for which the binding signal with FLI1 was 1.24 fold enrichment (6-mer frequency, TF over GST control); with ELK1 it was 1.19 fold enrichment (6-mer frequency, TF over GST control); in the test with GABPA it was 1.26 fold enrichment (6-mer frequency, TF over GST control); with ERG, 1.25 fold enrichment (6-mer frequency, TF over GST control); with ELF1, 1.26 fold enrichment (6-mer frequency, TF over GST control); in the test with EHF, 1.33 fold enrichment (6-mer frequency, TF over GST control). Moreover, the binding signal was 1.35 fold enrichment (6-mer frequency, TF over GST control) with SPI1; 1.35 fold enrichment (6-mer frequency, TF over GST control) with SPIB; 1.24 fold enrichment (6-mer frequency, TF over GST control) with ELK3.
On to ATGACT, for which the binding signal with FLI1 was 1.5 fold enrichment (6-mer frequency, TF over GST control); in the test with ELK1, 1.42 fold enrichment (6-mer frequency, TF over GST control); with GABPA it was 1.39 fold enrichment (6-mer frequency, TF over GST control); with ERG, 1.44 fold enrichment (6-mer frequency, TF over GST control); with ELF1 it was 1.42 fold enrichment (6-mer frequency, TF over GST control); with EHF it was 1.35 fold enrichment (6-mer frequency, TF over GST control). For the same sequence, the binding signal with SPI1 is 1.51 fold enrichment (6-mer frequency, TF over GST control); in the test with SPIB, 1.52 fold enrichment (6-mer frequency, TF over GST control); in the test with ELK3, 1.33 fold enrichment (6-mer frequency, TF over GST control).
On to TTGTGC, for which the binding signal with FLI1 is 1.28 fold enrichment (6-mer frequency, TF over GST control); in the test with ELK1 it was 1.25 fold enrichment (6-mer frequency, TF over GST control); in the test with GABPA, 1.27 fold enrichment (6-mer frequency, TF over GST control); with ERG, 1.23 fold enrichment (6-mer frequency, TF over GST control); with ELF1, 1.14 fold enrichment (6-mer frequency, TF over GST control); with EHF it was 1.21 fold enrichment (6-mer frequency, TF over GST control). Besides, the binding signal with SPI1 was 1.18 fold enrichment (6-mer frequency, TF over GST control); with SPIB, 1.1 fold enrichment (6-mer frequency, TF over GST control); with ELK3, 1.21 fold enrichment (6-mer frequency, TF over GST control).
Turning to TTACAA, the binding signal in the test with FLI1 was 1.15 fold enrichment (6-mer frequency, TF over GST control); in the test with ELK1, 1.17 fold enrichment (6-mer frequency, TF over GST control); with GABPA, 1.16 fold enrichment (6-mer frequency, TF over GST control); with ERG, 1.16 fold enrichment (6-mer frequency, TF over GST control); in the test with ELF1 it was 1.15 fold enrichment (6-mer frequency, TF over GST control); with EHF, 1.17 fold enrichment (6-mer frequency, TF over GST control). For the same sequence, the binding signal with SPI1 is 1.15 fold enrichment (6-mer frequency, TF over GST control); in the test with SPIB, 1.07 fold enrichment (6-mer frequency, TF over GST control); in the test with ELK3, 1.13 fold enrichment (6-mer frequency, TF over GST control).
Turning to TAGTAC, the binding signal with FLI1 is 1.11 fold enrichment (6-mer frequency, TF over GST control); with ELK1, 1.13 fold enrichment (6-mer frequency, TF over GST control); with GABPA it was 1.22 fold enrichment (6-mer frequency, TF over GST control); in the test with ERG, 1.24 fold enrichment (6-mer frequency, TF over GST control); in the test with ELF1 it was 1.16 fold enrichment (6-mer frequency, TF over GST control); with EHF it was 1.08 fold enrichment (6-mer frequency, TF over GST control). Moreover, the binding signal in the test with SPI1 is 1.07 fold enrichment (6-mer frequency, TF over GST control); in the test with SPIB, 1.06 fold enrichment (6-mer frequency, TF over GST control); with ELK3, 1.12 fold enrichment (6-mer frequency, TF over GST control).
